This is an account of results in PubChem BioAssay AID504806 (National Center for Advancing Translational Sciences (NCATS), 2011).

Unmarked numbers belong to inactive results. Calls of active or inactive are those of the source. Calls come from the whole dose curve; as a rule, active = well fitted activation curve with a large enough effect; inactive = flat fitted curve, though single readings scatter.

A short description of this test: Followup screen of LOPAC molecules that induce DNA re-replication in SW480 adenocarcinoma cells. The settings on record: Hoechst nuclear DNA content imaging, 48 h; series mostly up to 46.1 µM; activation (re-replication): at the top concentration. The source says:
NIH Molecular Libraries Probe Production Network [MLPCN] NIH Chemical Genomics Center [NCGC] MLPCN Grant: Fast Track K99 CA136555 Assay Provider: Melvin DePamphilis, NICHD, NIH Assay Overview Eukaryotic cells normally restrict genome duplication to once per cell division. When this process is aberrant, DNA re-replication occurs when cells reinitiate DNA replication before the first round of replication is complete. DNA re-replication induces the DNA damage response, arrests cell proliferation, and triggers apoptosis. The cell cycle components cyclin A, Cdt-1, Cdc6 and geminin are critical regulators of this process and their misregulation results in DNA re-replication in normal and cancer cells. To identify compounds that induce re-replication in normal cells, an image-based assay was used to measure DNA content of nuclei, as detected by the fluorescent DNA binding dye, Hoechst. Cell nuclei were imaged by a fluorescence scanning plate imager and compounds that induce DNA re-replication were identified by the increase of nuclei with elevated fluorescence intensity.
Assay Protocol Summary For screening, 250 cells in 5 uL/well were dispensed into black clear 1536-well plates (Aurora) using a solenoid-based dispenser. Following transfer of 23 nL compound or DMSO vehicle by a pin tool, the plates were incubated 48 hr at 37 C and 5% CO2. After addition of 1 uL/well Hoescht stain, the plates were incubated 40 min at 37 C, 5% CO2 and total intensity of fluorescent objects (nuclei) were enumerated by an Acumen Explorer Ex3 (TTP LabTech) fluorescence scanning plate imager (405 nm excitation, 500-530 nm emission). Keywords: NIH Roadmap, MLPCN, MLI, MLSMR, qHTS, NCGC, DNA replication, cancer
For the molecule `CCN(CC)C(=S)SSC(=S)N(CC)CC`, the Potency was 30 nM (active).

`CC(=O)[O-].CCN(CC)C(=S)SSC(=S)N(CC)CC.[Cu+]`: the Potency is 37.8 nM (active).

As for `CCN(CC)C(=S)SSC(=S)N(CC)CC.[Cl-].[Cl-].[Cu+2]`, the Potency is 37.8 nM (active).

As for `CCCCCCN(CCCCCC)C(=O)Cc1c(-c2ccc(F)cc2)[nH]c2ccccc12`, the Potency is 26800 nM (active).

For the molecule `CC(=O)[O-].CS(C)=O.[Cu+]`, the “activation (re-replication)” value was 2.13%.

As to `CS(C)=O.[Cl-].[Cl-].[Cu+2]`, the “activation (re-replication)” value was 5.94%.
